# From the supplement of paper PMC8728848
# The entries come from a sample that favours the strongest signals as a whole.
# B1: PX9937J-pdi-523-26-523 (Parabacteroides distasonis) (protein)
# chain: EPVSSISDANYWKSPDLFKAFNIGLHGLLRSQSSYNIFVLGEPRSDIYGDQPFGGEATQGVERFSYNTINAEFTGISNFANFYTTLNQINLMIRRTNETDLLGEAEKNYYLGQAYGLRAYIYFHLLRSWGDVIITTEPTLGSELDISHLDKAASPASEVMDLIKKDIDASEKAFGGDYSYKQGKCYWSKPATLMLKGEVYLWSGRQMGGGTGDYTVAKTALQDLQQNGNLKLQEKFTDVFSFNNKENSEMIFALHSGKEDDFMMWRDYNWRNNMVPQREYMAGYCDETGTPFLEIPGYNLQGLMRYQVKKDHYLKSFREGDTRLKGTLKAVYKKHEDGTLEYIAPIQYKFQGTTLEGSNERSWYDDYPIYRYADALLLLAEAKALLGEDPSTEINAVRERAYGSEYFNAHKNEVAYPNDKGSFYNDNPFEAGDENVMEAILKERLREFFFEGKRWYDLRRFGKDYVLKYTTAQESRLLWPINEGALTNNPALKQTPGY
# Assays:
# Assay in all cases: glycan array binding signal (z-score within array); higher = stronger binding
# Conditions in all cases: glycan notation: IUPAC condensed, linker removed
# [1] = target: Fuc(a1-2)Gal(b1-3)GlcNAc(b1-3)[Fuc(a1-2)Gal(b1-3)GlcNAc(b1-6)]GalNAc
# How it was run: (§1)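 The binding signal is a Z-score computed within each array. Data were drawn from 3228 arrays in the Consortium for Functional Glycomics database, restricted to those with a known protein sequence. Scores were averaged over arrays of the same protein sequence at different concentrations or buffers, and over linkers, and negative values can be taken as non-binding.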
# Fuc(a1-2)Gal(b1-4)Glc6S = target: Fuc(a1-2)Gal(b1-4)Glc6S
# How it was run: as §1
# [2] = target: Fuc(a1-2)Gal(b1-4)GlcNAc(b1-2)Man(a1-3)[Fuc(a1-2)Gal(b1-4)GlcNAc(b1-2)Man(a1-6)]Man(b1-4)GlcNAc(b1-4)[Fuc(a1-6)]GlcNAc
# How it was run: as §1
# [3] = target: Fuc(a1-2)[Gal(a1-3)]Gal(b1-3)GalNAc
# How it was run: as §1
# [4] = target: Fuc(a1-2)[Gal(a1-3)]Gal(b1-4)GlcNAc(b1-3)[Fuc(a1-2)[Gal(a1-3)]Gal(b1-4)GlcNAc(b1-6)]GalNAc
# How it was run: as §1
# [5] = target: Fuc(a1-2)[GalNAc(a1-3)]Gal(b1-4)GlcNAc(b1-3)Gal(b1-4)GlcNAc(b1-3)Gal(b1-4)GlcNAc
# How it was run: as §1
# [6] = target: Fuc(a1-3)[Gal(b1-4)]Glc6S
# How it was run: as §1
# [7] = target: Fuc(a1-3)[Gal(b1-4)]GlcNAc(b1-6)GalNAc
# How it was run: as §1
# [8] = target: Fuc(a1-3)[Gal(b1-4)]GlcNAc6S
# How it was run: as §1
# Gal(a1-2)Gal = target: Gal(a1-2)Gal
# How it was run: as §1
# Gal(a1-4)Gal(b1-4)Glc = target: Gal(a1-4)Gal(b1-4)Glc
# How it was run: as §1
# [9] = target: Gal(a1-4)Gal(b1-4)GlcNAc(b1-2)Man(a1-3)[Gal(a1-4)Gal(b1-4)GlcNAc(b1-2)Man(a1-6)]Man(b1-4)GlcNAc(b1-4)GlcNAc
# How it was run: as §1
# [10] = target: Gal(b1-3)GlcNAc(b1-2)Man(a1-3)[Gal(b1-3)GlcNAc(b1-2)Man(a1-6)]Man(b1-4)GlcNAc(b1-4)GlcNAc
# How it was run: as §1
# [11] = target: Gal(b1-3)GlcNAc(b1-3)Gal(b1-4)GlcNAc(b1-2)Man(a1-3)[Gal(b1-3)GlcNAc(b1-3)Gal(b1-4)GlcNAc(b1-2)Man(a1-6)]Man(b1-4)GlcNAc(b1-4)GlcNAc
# How it was run: as §1
# [12] = target: Gal(b1-3)GlcNAc(b1-3)Gal(b1-4)GlcNAc(b1-6)[Gal(b1-3)GlcNAc(b1-3)]Gal(b1-4)Glc
# How it was run: as §1
# [13] = target: Gal(b1-3)GlcNAc(b1-3)Gal(b1-4)[Fuc(a1-3)]GlcNAc(b1-6)[Gal(b1-3)GlcNAc(b1-3)]Gal(b1-4)Glc
# How it was run: as §1
# [14] = target: Gal(b1-3)GlcNAc(b1-3)GalNAc
# How it was run: as §1
# [15] = target: Gal(b1-3)GlcNAc(b1-6)Gal(b1-4)GlcNAc
# How it was run: as §1
# [16] = target: Gal(b1-3)[Fuc(a1-4)]GlcNAc(b1-3)Gal(b1-4)[Fuc(a1-3)]GlcNAc
# How it was run: as §1
# Gal(b1-4)GlcNAc = target: Gal(b1-4)GlcNAc
# How it was run: as §1
# [17] = target: Gal(b1-4)GlcNAc(b1-3)Gal(b1-4)GlcNAc
# How it was run: as §1
# [18] = target: Gal(b1-4)GlcNAc(b1-3)Gal(b1-4)GlcNAc(b1-2)[Gal(b1-4)GlcNAc(b1-3)Gal(b1-4)GlcNAc(b1-6)]Man(a1-6)[Gal(b1-4)GlcNAc(b1-3)Gal(b1-4)GlcNAc(b1-2)Man(a1-3)]Man(b1-4)GlcNAc(b1-4)GlcNAc
# How it was run: as §1
# [19] = target: Gal(b1-4)GlcNAc(b1-3)Gal(b1-4)GlcNAc(b1-3)Gal(b1-4)GlcNAc(b1-3)Gal(b1-4)GlcNAc(b1-2)Man(a1-3)[Gal(b1-4)GlcNAc(b1-3)Gal(b1-4)GlcNAc(b1-3)Gal(b1-4)GlcNAc(b1-3)Gal(b1-4)GlcNAc(b1-2)Man(a1-6)]Man(b1-4)GlcNAc(b1-4)[Fuc(a1-6)]GlcNAc
# How it was run: as §1
# [20] = target: Gal(b1-4)GlcNAc(b1-3)Gal(b1-4)GlcNAc(b1-3)Gal(b1-4)GlcNAc(b1-3)Gal(b1-4)GlcNAc(b1-3)Gal(b1-4)GlcNAc(b1-3)Gal(b1-4)GlcNAc(b1-2)Man(a1-3)[Gal(b1-4)GlcNAc(b1-3)Gal(b1-4)GlcNAc(b1-3)Gal(b1-4)GlcNAc(b1-3)Gal(b1-4)GlcNAc(b1-3)Gal(b1-4)GlcNAc(b1-3)Gal(b1-4)GlcNAc(b1-2)Man(a1-6)]Man(b1-4)GlcNAc(b1-4)GlcNAc
# How it was run: as §1
# [21] = target: Gal(b1-4)GlcNAc(b1-3)Gal(b1-4)GlcNAc(b1-3)GalNAc
# How it was run: as §1
# [22] = target: Gal(b1-4)GlcNAc(b1-3)GalNAc
# How it was run: as §1
# [23] = target: Gal(b1-4)GlcNAc(b1-3)[Gal(b1-4)GlcNAc(b1-6)]Gal(b1-4)GlcNAc
# How it was run: as §1
# [24] = target: Gal(b1-4)GlcNAc(b1-6)[Gal(b1-4)GlcNAc(b1-3)]GalNAc
# How it was run: as §1
# Gal3S6S(b1-4)GlcNAc = target: Gal3S6S(b1-4)GlcNAc
# How it was run: as §1
# Gal4S6S(b1-4)GlcNAc = target: Gal4S6S(b1-4)GlcNAc
# How it was run: as §1
binder,measurement,setting,value
B1,glycan array binding signal (z-score),[1],-0.127
same,glycan array binding signal (z-score),Fuc(a1-2)Gal(b1-4)Glc6S,-0.759
same,glycan array binding signal (z-score),[2],0.953
same,glycan array binding signal (z-score),[3],-0.16
same,glycan array binding signal (z-score),[4],-0.426
same,glycan array binding signal (z-score),[5],-0.377
same,glycan array binding signal (z-score),[6],-0.103
same,glycan array binding signal (z-score),[7],-0.093
same,glycan array binding signal (z-score),[8],5.71
same,glycan array binding signal (z-score),Gal(a1-2)Gal,-0.363
same,glycan array binding signal (z-score),Gal(a1-4)Gal(b1-4)Glc,0.596
same,glycan array binding signal (z-score),[9],2.9
same,glycan array binding signal (z-score),[10],-0.12
same,glycan array binding signal (z-score),[11],3.05
same,glycan array binding signal (z-score),[12],0.461
same,glycan array binding signal (z-score),[13],-0.698
same,glycan array binding signal (z-score),[14],-0.708
same,glycan array binding signal (z-score),[15],-0.374
same,glycan array binding signal (z-score),[16],-0.34
same,glycan array binding signal (z-score),Gal(b1-4)GlcNAc,0.078
same,glycan array binding signal (z-score),[17],-0.225
same,glycan array binding signal (z-score),[18],10.4
same,glycan array binding signal (z-score),[19],0.026
same,glycan array binding signal (z-score),[20],8.6
same,glycan array binding signal (z-score),[21],6.57
same,glycan array binding signal (z-score),[22],-0.086
same,glycan array binding signal (z-score),[23],-0.21
same,glycan array binding signal (z-score),[24],-0.149
same,glycan array binding signal (z-score),Gal3S6S(b1-4)GlcNAc,0.142
same,glycan array binding signal (z-score),Gal4S6S(b1-4)GlcNAc,-0.181
